From PubChem BioAssay (NCATS) come the findings set out here.

Inconclusive results are not listed. The source made the active and inactive calls. Calls come from the whole dose curve; as a rule, active = well fitted curve in the direction sought with a large enough effect; inconclusive = small, poorly fitted or top-dose-only effect, or another doubt; inactive = no such curve, though single readings can be large; an effect the other way counts as inactive or inconclusive.

The first experiment deals with Zika virus NS2B-NS3 protease (unlinked). The experiment can be described thus: Optimization of GU AMC qHTS for Zika virus inhibitors: Unlinked NS2B-NS3 protease assay (AID 1347151).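 For activity change, negative = inhibition: 0% = no-inhibitor control and -100% = no-enzyme control.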 Note: nearly all actives have a fitted effect of over 80% in size. Note: potency is the fitted concentration of half-maximal effect. To be noted: recombinant ZIKV NS2B-NS3 protease, fluorogenic AMC substrate; series mostly up to 52.5 µM; activity change, negative = inhibition: at the top concentration. An outline of the steps: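 Noncovalent complex of NS2B hydrophilic domain and NS3 protease domain, 25 nM final, in 10 mM Tris-HCl pH 8.0, 0.01% Tween 20. AMC fluorescence change over 15 min at room temperature was fitted to a 4-parameter Hill equation.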
Turning to `CCCN(CC1CC1)c1nc(C)nc(Nc2c(Cl)cc(Cl)cc2Cl)c1Cl`, the “activity change, negative = inhibition” value was -22.3% (inactive).

With `NCCCS(=O)(=O)O`, the “activity change, negative = inhibition” value is -3.65% (inactive).

In the case of `CCCC(CCC)C(=O)OC1CC2CCC(C1)[N+]2(C)C` (configuration not stated), the “activity change, negative = inhibition” value was 4.4% (inactive).

`CN(C)CCC(c1ccc(Cl)cc1)c1ccccn1` (configuration not stated): the “activity change, negative = inhibition” value was 11.8% (inactive).

As for `CC(=O)N[C@H](C(=O)O)C(C)(C)SN=O`, the “activity change, negative = inhibition” value is -2.35% (inactive).

For `COc1cc(SC)ccc1C(=O)N1CCC(Cc2ccccc2)CC1`, the “activity change, negative = inhibition” value was -7.62% (inactive).

Turning to `N[C@@H](CC(=O)O)C(=O)O`, the “activity change, negative = inhibition” value is -9.27% (inactive).

In the case of `N#C/C(=C\c1ccc(-c2cc(Cl)ccc2Cl)o1)C(=O)Nc1cccc2ncccc12`, the Potency is 26.7 µM (active).

In another experiment the test system is Zika virus NS2B-NS3 protease. Nature of the experiment: Primary screen GU AMC qHTS for Zika virus inhibitors (AID 1347154).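 Note: 0% = no-inhibitor control and -100% = no-enzyme control; nearly all actives have a fitted effect of over 70% in size.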 Particulars: Zika NS2B-NS3 unlinked protease, AMC fluorogenic substrate; series mostly up to 54.1 µM; activity change, negative = inhibition: at the top concentration. An outline of the steps: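 Unlinked Zika NS2B hydrophilic domain/NS3 protease domain noncovalent complex (25 nM final) in 10 mM Tris-HCl pH 8.0, 0.01% Tween 20, with AMC peptide substrate. Fluorescence (ex 340, em 450 nm) change over 15 min, room temperature; percent inhibition fitted to 4-parameter Hill equation.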
`CN1[C@@H](CC(=O)c2ccccc2)CCC[C@H]1C[C@H](O)c1ccccc1`: the “activity change, negative = inhibition” value was -5.94% (inactive).

Consider `CCCN(CC1CC1)c1nc(C)nc(Nc2c(Cl)cc(Cl)cc2Cl)c1Cl`, for which the “activity change, negative = inhibition” value was -0.6% (inactive).

`COc1cc(SC)ccc1C(=O)N1CCC(Cc2ccccc2)CC1`: the “activity change, negative = inhibition” value was -4.54% (inactive).

For `N[C@@H](CC(=O)O)C(=O)O`, the Potency entry is “inactive”.
